The values that follow come from ChEMBL document CHEMBL3988442, “University of Dundee, Small-Polar-MMV Screening Library” (2021).

What all share (parameters): scale not given: direction of the effect not stated beside the values
In experiment [1] the target is Protein translocase subunit SecA (Escherichia coli (strain K12)) (UniProt P10408). Nature of the experiment: Assay to Identify E. coli SecA ATPase Inhibitors. It is filed as functional. The following applies: 30 µM.
Experiment [2] deals with T1, Ubiquitin-activating enzyme e1, putative (Leishmania donovani (strain BPK282A1)) (UniProt E9BSI1).
T1 sequence (whole entry): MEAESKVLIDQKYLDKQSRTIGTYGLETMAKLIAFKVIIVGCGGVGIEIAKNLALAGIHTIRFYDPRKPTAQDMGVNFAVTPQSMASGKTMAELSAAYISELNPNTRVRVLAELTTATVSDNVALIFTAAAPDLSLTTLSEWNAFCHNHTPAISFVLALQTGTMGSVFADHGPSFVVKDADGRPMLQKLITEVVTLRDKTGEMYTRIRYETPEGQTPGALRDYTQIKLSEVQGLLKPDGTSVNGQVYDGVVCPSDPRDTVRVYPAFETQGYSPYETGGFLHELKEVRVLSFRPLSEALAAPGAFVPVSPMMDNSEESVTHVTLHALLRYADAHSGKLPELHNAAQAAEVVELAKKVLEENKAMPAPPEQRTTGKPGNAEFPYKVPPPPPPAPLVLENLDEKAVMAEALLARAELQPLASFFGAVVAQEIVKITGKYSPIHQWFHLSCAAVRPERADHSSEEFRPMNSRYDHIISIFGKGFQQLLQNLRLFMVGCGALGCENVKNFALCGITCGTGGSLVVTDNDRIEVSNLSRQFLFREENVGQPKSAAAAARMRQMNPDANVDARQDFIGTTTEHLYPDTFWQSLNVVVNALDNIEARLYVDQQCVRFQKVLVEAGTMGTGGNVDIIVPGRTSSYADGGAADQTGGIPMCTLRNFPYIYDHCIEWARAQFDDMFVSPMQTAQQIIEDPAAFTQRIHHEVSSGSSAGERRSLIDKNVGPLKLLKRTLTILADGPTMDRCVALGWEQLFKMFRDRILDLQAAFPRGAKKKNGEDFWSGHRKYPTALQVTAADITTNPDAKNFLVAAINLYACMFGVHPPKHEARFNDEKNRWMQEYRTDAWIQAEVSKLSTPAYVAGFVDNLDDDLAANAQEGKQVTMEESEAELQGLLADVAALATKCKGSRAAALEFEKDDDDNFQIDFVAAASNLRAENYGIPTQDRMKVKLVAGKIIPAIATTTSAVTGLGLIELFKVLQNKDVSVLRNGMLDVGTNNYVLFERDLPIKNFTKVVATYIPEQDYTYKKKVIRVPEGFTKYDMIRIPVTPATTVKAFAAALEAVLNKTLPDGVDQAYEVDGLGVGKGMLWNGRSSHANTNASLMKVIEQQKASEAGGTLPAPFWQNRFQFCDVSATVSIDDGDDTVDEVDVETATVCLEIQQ
Briefly: Leishmania donovani Ubiquitin Activating Enzyme (LdE1). It is filed as functional. The following applies: 30 µM.

The target in experiment [3] is AMP-activated protein kinase, AMPK (Homo sapiens) (UniProt P54646+O43741+P54619+Q9UGJ0+Q9Y478+Q13131+Q9UGI9). Nature of the experiment: AMP-dependent Kinase enzyme assay. An in vitro enzyme assay that detects ADP turnover that is directly proportional to AMPK activity. This uses naive AMPK that is activated during the assay with MK-8722. The format is functional. The note with it: 30 µM.

For experiment [4], the target named is Sialic acid-binding Ig-like lectin 9 (Homo sapiens) (UniProt Q9Y336). Nature of the experiment: Hs-Siglec9 ALPHAscreen SOP 20170721. The following applies: 10 µM. On the technique in general: Alpha assays give light when donor and acceptor beads are brought close together.
A further experiment relates to Trypanosoma cruzi. Nature of the experiment: Trypanosoma cruzi phosphomannomutase and mannose-1-phosphate guanylyltransferase assay. The format is functional. The note with it: 10 µM.
Experiment [5] has as its target T2, Arginase-2, mitochondrial (Homo sapiens) (UniProt P78540).
T2 sequence (whole entry): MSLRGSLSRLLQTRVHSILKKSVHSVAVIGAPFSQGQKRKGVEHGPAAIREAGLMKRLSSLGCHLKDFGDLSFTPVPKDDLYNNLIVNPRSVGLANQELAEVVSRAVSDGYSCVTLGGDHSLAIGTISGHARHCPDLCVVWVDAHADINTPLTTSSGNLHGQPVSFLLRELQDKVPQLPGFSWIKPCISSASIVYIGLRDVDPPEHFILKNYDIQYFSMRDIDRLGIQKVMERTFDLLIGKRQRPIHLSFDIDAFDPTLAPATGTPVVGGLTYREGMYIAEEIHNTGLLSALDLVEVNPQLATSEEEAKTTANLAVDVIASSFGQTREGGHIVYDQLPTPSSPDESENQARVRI
Briefly: in vitro enzyme assay to detect the production of urea directly proportional to the activity of Arginase II. Note: in the data most compounds retested in dose-response had high values. It is filed as functional. The note with it: 33.3 µM.

For experiment [6], the target named is T3, Proteasome subunit beta (Trypanosoma cruzi) (UniProt O96673).
T3 sequence (whole entry): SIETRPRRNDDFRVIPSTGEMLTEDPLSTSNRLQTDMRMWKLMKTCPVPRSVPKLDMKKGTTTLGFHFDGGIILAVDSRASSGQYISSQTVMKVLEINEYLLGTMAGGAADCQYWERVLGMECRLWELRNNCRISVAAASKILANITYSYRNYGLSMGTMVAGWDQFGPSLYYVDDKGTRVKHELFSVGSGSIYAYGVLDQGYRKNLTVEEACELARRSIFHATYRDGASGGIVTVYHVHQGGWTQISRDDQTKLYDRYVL
Briefly: Trypanosoma cruzi proteasome chymotrypsin-like activity (TcProtChymo) assay. Note: in the data most compounds retested in dose-response had high values. The format is functional. The following applies: 9.37 µM.

Another experiment is filed under the species Homo sapiens. Nature of the experiment: To identify inhibition of the IFN signalling (Jak-Stat) pathway via expression of an eGFP reporter gene under the control of an IFN-stimulated response element (ISRE) containing MxA promoter. The format is functional. The note with it: 30 µM.
Experiment [7] concerns the target T4, Tyrosyl-tRNA synthetase, putative (Trypanosoma cruzi (strain CL Brener)) (UniProt Q4DSP6).
T4 sequence (whole entry): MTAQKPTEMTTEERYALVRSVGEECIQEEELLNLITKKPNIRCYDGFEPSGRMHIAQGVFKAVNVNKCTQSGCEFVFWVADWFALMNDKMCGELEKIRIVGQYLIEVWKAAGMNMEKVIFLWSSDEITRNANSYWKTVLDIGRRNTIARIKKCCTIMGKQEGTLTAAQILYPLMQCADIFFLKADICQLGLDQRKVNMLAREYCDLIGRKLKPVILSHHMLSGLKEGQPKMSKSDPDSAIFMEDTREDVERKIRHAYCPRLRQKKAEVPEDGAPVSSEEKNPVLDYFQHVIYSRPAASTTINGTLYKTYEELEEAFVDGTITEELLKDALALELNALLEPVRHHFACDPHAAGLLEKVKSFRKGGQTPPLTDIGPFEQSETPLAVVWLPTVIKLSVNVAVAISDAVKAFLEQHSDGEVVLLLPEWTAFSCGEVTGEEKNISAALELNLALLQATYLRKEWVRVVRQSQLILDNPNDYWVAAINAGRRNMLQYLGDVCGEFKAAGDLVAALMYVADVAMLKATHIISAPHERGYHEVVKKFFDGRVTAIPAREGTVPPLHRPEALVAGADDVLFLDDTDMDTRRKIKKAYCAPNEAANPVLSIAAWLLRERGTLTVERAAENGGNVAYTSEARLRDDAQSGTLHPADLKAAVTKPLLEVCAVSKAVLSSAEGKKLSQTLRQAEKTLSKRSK
Nature of the experiment: Trypanosoma cruzi tyrosyl tRNA synthetase (TcYRS) _High Tyrosine SOP. Note: in the data most compounds retested in dose-response had high values. It is filed as functional. The note with it: 30 µM.

The target of experiment [8] is T4, Tyrosyl-tRNA synthetase, putative (Trypanosoma cruzi (strain CL Brener)). Nature of the experiment: Trypanosoma cruzi tyrosyl tRNA synthetase (TcYRS) SOP. The note with it: 30 µM. The format is functional.
For experiment [9], the target named is Chromo domain-containing protein 1 (Saccharomyces cerevisiae (strain ATCC 204508 / S288c) (Baker's yeast)) (UniProt P32657). Nature of the experiment: ScCHD-1 Enzyme Inhibition Assay. Note: in the data most compounds retested in dose-response had high values. The note with it: 30 µM. The format is functional.

SMILES strings stand for the structures. For some of these results: Entries with a potency or affinity are not part of this list.

Protein translocase subunit SecA (Escherichia coli (strain K12)), sequence (P10408 whole entry): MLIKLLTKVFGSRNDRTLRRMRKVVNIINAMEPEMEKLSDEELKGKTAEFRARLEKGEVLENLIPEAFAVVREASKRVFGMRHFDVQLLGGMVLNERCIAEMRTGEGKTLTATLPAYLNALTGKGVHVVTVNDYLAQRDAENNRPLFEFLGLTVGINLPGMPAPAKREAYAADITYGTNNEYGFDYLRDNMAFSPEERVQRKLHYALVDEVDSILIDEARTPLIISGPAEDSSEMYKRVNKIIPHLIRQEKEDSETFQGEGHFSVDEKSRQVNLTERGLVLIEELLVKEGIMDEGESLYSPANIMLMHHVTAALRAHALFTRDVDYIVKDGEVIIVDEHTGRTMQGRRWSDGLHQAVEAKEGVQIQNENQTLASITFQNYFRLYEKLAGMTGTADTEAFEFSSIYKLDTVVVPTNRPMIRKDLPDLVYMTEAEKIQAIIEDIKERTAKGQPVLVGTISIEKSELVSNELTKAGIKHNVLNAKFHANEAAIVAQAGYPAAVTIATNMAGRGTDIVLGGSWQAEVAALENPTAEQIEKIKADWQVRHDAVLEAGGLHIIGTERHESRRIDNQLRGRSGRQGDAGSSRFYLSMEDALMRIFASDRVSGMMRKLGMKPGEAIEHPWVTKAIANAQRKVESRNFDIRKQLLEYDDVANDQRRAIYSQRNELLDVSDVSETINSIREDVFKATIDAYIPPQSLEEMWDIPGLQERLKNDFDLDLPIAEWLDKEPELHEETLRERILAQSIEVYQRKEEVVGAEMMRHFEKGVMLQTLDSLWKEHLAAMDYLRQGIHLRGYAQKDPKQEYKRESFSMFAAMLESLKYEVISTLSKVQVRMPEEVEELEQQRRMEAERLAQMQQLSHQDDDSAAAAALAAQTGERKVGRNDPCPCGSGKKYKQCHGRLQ
Sialic acid-binding Ig-like lectin 9 (Homo sapiens), sequence (Q9Y336 whole entry): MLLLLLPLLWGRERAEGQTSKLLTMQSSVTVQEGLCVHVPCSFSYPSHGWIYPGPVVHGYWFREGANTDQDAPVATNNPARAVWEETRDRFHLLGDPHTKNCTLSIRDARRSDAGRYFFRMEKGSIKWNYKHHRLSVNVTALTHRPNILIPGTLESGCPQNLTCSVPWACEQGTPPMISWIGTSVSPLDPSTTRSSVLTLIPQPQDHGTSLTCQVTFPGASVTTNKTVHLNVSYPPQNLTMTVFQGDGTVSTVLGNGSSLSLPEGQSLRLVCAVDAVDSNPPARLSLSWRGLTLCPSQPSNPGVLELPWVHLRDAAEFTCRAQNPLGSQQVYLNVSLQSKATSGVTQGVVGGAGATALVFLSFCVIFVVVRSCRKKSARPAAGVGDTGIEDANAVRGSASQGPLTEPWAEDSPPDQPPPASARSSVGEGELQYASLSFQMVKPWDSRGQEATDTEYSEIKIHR
Chromo domain-containing protein 1 (Saccharomyces cerevisiae (strain ATCC 204508 / S288c) (Baker's yeast)), sequence (P32657 whole entry, the tested form may be a part): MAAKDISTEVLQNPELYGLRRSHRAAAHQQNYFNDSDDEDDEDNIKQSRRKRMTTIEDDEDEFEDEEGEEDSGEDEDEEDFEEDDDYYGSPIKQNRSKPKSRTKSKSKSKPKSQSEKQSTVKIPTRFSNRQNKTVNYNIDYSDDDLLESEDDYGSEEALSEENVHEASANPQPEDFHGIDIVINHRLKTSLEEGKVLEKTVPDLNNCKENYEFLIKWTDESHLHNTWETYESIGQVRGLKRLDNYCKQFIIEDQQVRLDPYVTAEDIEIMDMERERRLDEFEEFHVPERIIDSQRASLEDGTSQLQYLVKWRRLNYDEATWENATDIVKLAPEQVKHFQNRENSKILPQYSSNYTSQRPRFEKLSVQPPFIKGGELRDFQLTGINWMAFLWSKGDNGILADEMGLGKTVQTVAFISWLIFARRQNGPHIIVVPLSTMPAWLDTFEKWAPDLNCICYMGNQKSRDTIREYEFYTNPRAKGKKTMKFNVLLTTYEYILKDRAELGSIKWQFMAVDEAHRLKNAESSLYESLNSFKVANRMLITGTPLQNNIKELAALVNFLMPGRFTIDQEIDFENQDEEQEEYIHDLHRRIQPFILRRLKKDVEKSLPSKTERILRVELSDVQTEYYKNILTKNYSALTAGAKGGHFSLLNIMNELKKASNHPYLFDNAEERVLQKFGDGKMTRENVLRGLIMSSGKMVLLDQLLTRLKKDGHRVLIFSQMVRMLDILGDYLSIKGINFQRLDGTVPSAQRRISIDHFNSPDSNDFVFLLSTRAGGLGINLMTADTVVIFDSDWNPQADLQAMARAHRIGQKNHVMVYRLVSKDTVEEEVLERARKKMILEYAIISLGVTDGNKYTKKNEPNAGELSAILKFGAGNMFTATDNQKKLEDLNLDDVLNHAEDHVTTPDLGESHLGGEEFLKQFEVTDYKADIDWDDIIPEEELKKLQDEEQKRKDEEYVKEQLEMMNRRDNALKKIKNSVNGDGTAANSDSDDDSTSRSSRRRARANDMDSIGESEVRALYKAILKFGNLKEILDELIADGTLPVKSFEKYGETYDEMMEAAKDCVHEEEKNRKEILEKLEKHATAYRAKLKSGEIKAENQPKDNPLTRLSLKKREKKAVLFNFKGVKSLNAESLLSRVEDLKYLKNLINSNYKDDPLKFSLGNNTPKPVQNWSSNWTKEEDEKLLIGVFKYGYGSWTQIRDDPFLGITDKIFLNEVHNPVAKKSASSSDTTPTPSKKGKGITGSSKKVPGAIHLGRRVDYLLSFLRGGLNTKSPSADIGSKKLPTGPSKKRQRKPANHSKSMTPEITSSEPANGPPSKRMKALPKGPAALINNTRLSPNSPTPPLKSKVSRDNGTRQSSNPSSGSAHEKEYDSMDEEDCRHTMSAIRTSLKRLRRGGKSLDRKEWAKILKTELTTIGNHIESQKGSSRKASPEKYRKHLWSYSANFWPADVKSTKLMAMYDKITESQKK

Regarding `O=C1N(CCCc2ccccc2)CCCC1(O)CNCc1ccccc1` (stereo not drawn), the Percent Effect was -3.24% in experiment [1]; 2.7% in [2]; -10.2% in [3]; 31.6% in experiment [4]; 4.4% with Trypanosoma cruzi; -0.248% in [5]. In addition, the Percent Effect in experiment [6] was 8.5%; in the experiment listed under Homo sapiens it was -7.46%; in [7] it was 8.6%; in experiment [8], 18.5%; in [9], -3.9%.

Take `CC(C)c1nn(C)c(N2CCOCC2)c1CN[C@H](C)CO`: the Percent Effect is -5.92% in experiment [1]; 7.89% in experiment [2]; -9.46% in [3]; -5.12% in experiment [4]; -1.96% in the experiment on Trypanosoma cruzi; 1.44% in experiment [5]. Besides, the Percent Effect in [6] is 3.3%; in the experiment filed under Homo sapiens, -5.23%; in experiment [7], 5.42%; in experiment [8], 6.17%; in experiment [9], -4.66%.

For the compound `Cn1cccc1CNC(=O)CCCc1nnc2ccccn12`, the Percent Effect is -4.97% in experiment [1]; 6.67% in experiment [2]; -2.6% in [3]; 1.09% in experiment [4]; 3.14% in the experiment on Trypanosoma cruzi; -8.28% in experiment [5]. Also, the Percent Effect in experiment [6] was 12.4%; in the experiment listed under Homo sapiens, -1.85%; in experiment [7], 3.17%; in [8], 2.56%; in experiment [9], -6.43%.

In the case of `CC[C@H](C)[C@H](NC(=O)c1ccccc1-n1cnnn1)C(=O)OC`, the Percent Effect was -2.24% in experiment [1]; -4% in [2]; 6.42% in [3]; -4.83% in experiment [4]; -14.2% in the experiment on Trypanosoma cruzi; -9.33% in experiment [5]. Besides, the Percent Effect in [6] was 1.85%; in the experiment listed under Homo sapiens, -2.35%; in experiment [7], -1.06%; in [8], -12.8%; in experiment [9] it was 1.23%.

Take `CCc1ncc2c(n1)CN(Cc1nc(C)c(C)o1)CC2`: the Percent Effect in experiment [1] is -3.48%; in experiment [2] it was 2.74%; in experiment [3], -53%; in experiment [4] it was -5.63%; in the experiment with Trypanosoma cruzi it was -1.76%; in [5], 6.82%. The Percent Effect was 9.94% in experiment [6]; 10.1% in the experiment listed under Homo sapiens; 5.38% in experiment [7]; 10% in experiment [8]; -5.18% in [9].

Take `O=S1(=O)C[C@@H]2[C@H](C1)N(Cc1cc(Cl)cc(Cl)c1)CCN2CC1CC1`: the Percent Effect is -4.25% in [1]; 8% in [2]; -0.723% in experiment [3]; -1.32% in [4]; -2.24% with Trypanosoma cruzi; 1.56% in [5]. For the same compound, the Percent Effect in experiment [6] was 12%; in the experiment listed under Homo sapiens, 22.5%; in experiment [7], 2.73%; in experiment [8] it was 11.1%; in experiment [9], -6.73%.

As to `CCCN(CC1COc2ccccc2O1)C(=O)CCn1cncn1` (stereo not drawn), the Percent Effect is -3.98% in [1]; 13.2% in experiment [2]; -1.36% in experiment [3]; -1.88% in experiment [4]; -1.5% with Trypanosoma cruzi; -0.383% in [5]. The Percent Effect in [6] is 8.52%; in the experiment filed under Homo sapiens, 0.478%; in [7] it was 7.35%; in experiment [8] it was 17.1%; in experiment [9] it was -2.23%.

Regarding `CC(NC(=O)c1cc(-c2cccc(Cl)c2)no1)C(=O)N1CCCC1` (stereo not drawn), the Percent Effect was -2.69% in experiment [1]; 0% in [2]; 16.6% in experiment [3]; -3.21% in experiment [4]; -5.16% in the experiment on Trypanosoma cruzi; -2.37% in [5]. Moreover, the Percent Effect is 7.19% in experiment [6]; -1.32% in the experiment listed under Homo sapiens; 2.13% in experiment [7]; 0% in experiment [8]; -4.18% in experiment [9].
